For orientation: inhibition means the change of the read-out against control, counted positive when it falls.

The whole screen tested about 330,000 compounds, of which about 10,000 (3%) were called active. The list comes from a sample in which actives are over-represented; it also holds similar structures and randomly drawn compounds. Values without a mark were called inactive.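 The calls were made as follows: active = inhibition of at least 50% at 8 µM in the primary screen; inactive = the rest.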

Chain of Protein Mdm4 (Homo sapiens) + E3 ubiquitin-protein ligase Mdm2 (Homo sapiens) (O15151 whole entry, looked up): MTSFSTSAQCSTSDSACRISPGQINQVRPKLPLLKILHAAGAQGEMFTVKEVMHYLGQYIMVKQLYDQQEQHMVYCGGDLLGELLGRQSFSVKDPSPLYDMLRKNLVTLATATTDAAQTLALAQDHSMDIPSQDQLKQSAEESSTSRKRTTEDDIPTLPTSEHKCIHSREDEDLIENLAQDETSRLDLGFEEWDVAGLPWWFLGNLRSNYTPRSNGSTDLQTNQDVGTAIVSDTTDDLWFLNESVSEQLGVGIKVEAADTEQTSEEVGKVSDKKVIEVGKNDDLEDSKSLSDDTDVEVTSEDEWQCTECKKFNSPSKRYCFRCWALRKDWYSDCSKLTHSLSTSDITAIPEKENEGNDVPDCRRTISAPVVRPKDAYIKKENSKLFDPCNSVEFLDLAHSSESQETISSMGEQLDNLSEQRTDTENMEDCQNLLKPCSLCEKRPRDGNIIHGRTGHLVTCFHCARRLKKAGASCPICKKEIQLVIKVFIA
Chain of Protein Mdm4 (Homo sapiens) + E3 ubiquitin-protein ligase Mdm2 (Homo sapiens) (Q00987 whole entry, looked up): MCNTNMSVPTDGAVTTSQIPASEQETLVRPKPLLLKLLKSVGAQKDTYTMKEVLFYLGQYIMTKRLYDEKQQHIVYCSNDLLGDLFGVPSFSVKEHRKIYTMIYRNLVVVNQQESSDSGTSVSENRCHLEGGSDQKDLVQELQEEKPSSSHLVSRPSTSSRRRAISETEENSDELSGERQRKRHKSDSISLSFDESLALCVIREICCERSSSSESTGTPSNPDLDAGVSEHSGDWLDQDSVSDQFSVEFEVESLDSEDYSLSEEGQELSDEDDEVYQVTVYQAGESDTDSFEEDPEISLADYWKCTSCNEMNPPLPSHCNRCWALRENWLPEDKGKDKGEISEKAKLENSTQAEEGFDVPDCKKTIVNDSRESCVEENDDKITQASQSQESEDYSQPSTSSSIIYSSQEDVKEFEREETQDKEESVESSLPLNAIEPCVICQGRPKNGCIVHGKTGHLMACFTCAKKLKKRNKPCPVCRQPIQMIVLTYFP

The assay addresses Protein Mdm4 (Homo sapiens) + E3 ubiquitin-protein ligase Mdm2 (Homo sapiens) (UniProt O15151+Q00987). Kind of assay: disruptors of Mdm2/MdmX RING complex – cell-based, luminescence, split luciferase, SaOS-2, uHTS, primary screen (AID 485346). The conditions noted are these: SaOS-2 split-luciferase Mdm2/MdmX complementation, at 8 µM, hits give high values.
Consider `Cn1c(C(=O)NCCCN2CCN(c3cccc(Cl)c3)CC2)cc2c(=O)n(C)c3ccccc3c21`, for which the inhibition was 76.9% (active).

As to `O=C1CN(C(=O)c2cc(F)cc(F)c2)c2ccccc2N1`, the inhibition is 21%.

As for `COc1ccc(CC(=O)Nc2ccc(C(=O)NC(C)(C)C)cc2)cc1`, the inhibition was -11.9%.

Turning to `CC1=C(C(N)=O)C(c2ccc(Br)cc2)n2ncnc2N1` (stereo not given), the inhibition was 5.41%.

Consider `Cc1ccc(C(=O)NNc2ncnc3ccccc23)cc1`, for which the inhibition is -48.9%.

Regarding `Cc1cc(C)nc(SCC(=O)c2ccc(Cl)cc2)n1`, the inhibition was 9.88%.

Regarding `O=C(NC1CCc2ccccc21)C12CN(Cc3ccccc3)CC1C(c1cccc([N+](=O)[O-])c1)=NO2` (stereo not given), the inhibition is 0.069%.

As to `Cc1ccc(C(=O)/C=C/Nc2ccc(S(=O)(=O)Nc3onc(C)c3C)cc2)cc1`, the inhibition was 0.513%.

With `N#Cc1c(NCCO)ccc([N+](=O)[O-])c1NCCO`, the inhibition was -1.81%.

In the case of `O=C1[C@H]2[C@@H](c3ccc(F)cc3)N3C(=O)N(c4ccc(C(F)(F)F)cc4)C(=O)[C@@]3(Cc3ccccc3)[C@H]2C(=O)N1C1CCCCC1`, the inhibition is 95.3% (active).

As for `COc1ccc(C(=O)ON=C2c3ccccc3-c3ccccc32)cc1OC`, the inhibition was 7.13%.

As for `CC(=O)c1ccc2c(c1)c1ccccc1n2CC(C)C`, the inhibition is 47.4%.

Take `Cn1c2ccccc2c(=O)c2c(O)cccc21`: the inhibition is 5.57%.

Regarding `Cc1cc(-c2ccc(S(=O)(=O)N3CCc4ccccc4C3)s2)on1`, the inhibition is -2.71%.

As for `COc1ccc(-c2cc(=O)oc3cc(OC(C)C(=O)NCC4CCC(C(=O)O)CC4)ccc23)cc1` (stereo not given), the inhibition is -48.8%.

Turning to `CCCCn1c(N)c(N(CCOC)C(=O)CSCC(=O)Nc2cccc(C)c2)c(=O)[nH]c1=O`, the inhibition is -8.54%.

On to `Cc1c(CN2CCC(CO)(CCOc3ccccc3)CC2)[nH]c2ccc(Cl)cc12`, for which the inhibition was 89.6% (active).

Consider `O=C(CCNc1n[nH]c(=O)[nH]c1=O)N/N=C\c1ccc(Br)cc1`, for which the inhibition was 9.18%.

For the compound `CCn1cc(CN2CCC(C(=O)Nc3cccc(-c4cccc(Cl)c4)c3)CC2)c(C)n1`, the inhibition was 86.6% (active).

`COc1cc2c(cc1OC)CN(C(=O)c1ccc(S(=O)(=O)N3CCCCCC3)cc1)CC2`: the inhibition is 11%.

For `CC(OC(=O)CNC(=O)c1ccc(Cl)c([N+](=O)[O-])c1)C(=O)NCc1ccco1` (stereo not given), the inhibition was 27.3%.

On to `CCc1noc(C)c1C(=O)Nc1nc2ccc(OC)cc2s1`, for which the inhibition is 0.6%.

With `Cc1ccc(S(=O)(=O)N2[C@@H](c3ccc(Br)cc3)C(C(=O)O)=C[C@H]2CC2CCCC2)cc1`, the inhibition was 30.4%.

As for `Cc1cc2oc(C(=O)Nc3c(C)n(C)n(-c4ccccc4)c3=O)c(C)c2cc1Cl`, the inhibition is 23.4%.

Regarding `CCCN=C1N(C)C[C@@H]2[C@@H]3C(=O)N(Cc4ccccc4)C(=O)[C@@H]3[C@](C)(C(=O)OC)N12`, the inhibition was -2.26%.

`CC(C)n1cnc2c(NCc3ccccc3)cc(N[C@@H](CO)Cc3ccccc3)cc21`: the inhibition is 93.5% (active).

As to `Cc1[nH]nc(-c2ccc(OCc3cnn(-c4ccccc4)c3)cc2O)c1Oc1ccc(Cl)cc1`, the inhibition was 68.4% (active).

For `COc1ccc(OCC(=O)NNC(=O)C2CCC2)cc1`, the inhibition was 4.55%.

Turning to `CCOP(=O)(OCC)C(Nc1cccc(C)c1)c1ccc(F)cc1` (stereo not given), the inhibition is -2.51%.

Turning to `O=[N+]([O-])c1ccc(F)cc1Oc1nc(-c2cccnc2)nc2ccccc12`, the inhibition was 27.2%.

For `Cc1cccc(NC(=O)CN2CCN(CC(=O)NCC3(N4CCCCC4)CCCCC3)CC2)c1C`, the inhibition is -24.2%.

As to `COc1ccc(CNS(=O)(=O)c2cc3c4c(c2)CCN4C(=O)CC3)cc1`, the inhibition is -14.5%.

As for `O=C(/C=C/c1ccc(Cl)cc1)Nc1ccc(S(=O)(=O)Nc2ncccn2)cc1`, the inhibition was 0.48%.

`COC(=O)C1CCN(C(=O)NC2CC(=O)N(c3ccc4c(c3)OCCO4)C2)CC1` (stereo not given): the inhibition is -29.9%.

On to `CC(=O)NC12CC3CC(C1)CC(C(=O)N1CCN(S(=O)(=O)c4cccs4)CC1)(C3)C2`, for which the inhibition is 14.8%.

On to `COc1ccc(C(C#N)N2N=C(C)CC2(C)C)cc1` (stereo not given), for which the inhibition is -22.4%.

Regarding `O=S(=O)(c1cccs1)N1CCN(CCOc2ccccc2)CC1`, the inhibition was 14.3%.

As to `COc1ccc(C(=O)OCc2cc(=O)n3ccsc3n2)cc1F`, the inhibition is 2.88%.

`O=c1c2ccccc2[nH]c(=S)n1CCN1CCC(=C(c2ccc(F)cc2)c2ccc(F)cc2)CC1`: the inhibition is -6.96%.

With `Cc1ccc2[nH]c(=O)c(CN(CCCN(C)C)C(=O)Nc3cccc(Cl)c3)cc2c1`, the inhibition was 66.9% (active).

On to `O=S(=O)(Nc1nccs1)c1ccc2c(c1)OCCO2`, for which the inhibition is 12.5%.

`COc1ccc(CN2CN(C3CCCC3)CSC2=S)cc1`: the inhibition is 34.2%.

`COc1ccc(-n2nc3c(N4CCC(C(=O)NCc5ccccc5)CC4)nnc(C)c3c2C)cc1`: the inhibition is 40.9%.

As to `COc1cc(/C=C/C(=O)OCC(=O)c2ccccc2)cc(OC)c1OC`, the inhibition was 20.5%.

Regarding `COc1ccc(OC)c(NC(=O)c2ccc3c(c2)CCN3S(C)(=O)=O)c1`, the inhibition is 15.2%.

Turning to `CCOc1ccc(NC(=O)c2nc(SCC)ncc2Cl)cc1`, the inhibition was 46.8%.

As to `Cc1ccc(C)c(N2CCN(C(=O)CCCCCn3c(=S)[nH]c4ccc(N5CCOCC5)cc4c3=O)CC2)c1`, the inhibition was 85.6% (active).

Consider `Nc1nc(NC(=O)/C=C/c2ccc(F)cc2)nn1-c1ccccc1`, for which the inhibition was 36.3%.

As for `CCN(C(=O)COC(=O)CCOc1cccc(C)c1)c1c(N)n(Cc2ccccc2)c(=O)[nH]c1=O`, the inhibition is -15.7%.

On to `Cc1ccc(S(=O)(=O)N2CCCCC2)cc1C(=O)N1CCN(CCO)CC1`, for which the inhibition was 18.6%.

In the case of `NC(N)=N/N=C/c1ccc(OCc2ccc(Cl)cc2Cl)cc1`, the inhibition was 97.6% (active).

As for `COc1ccc(-c2c(NC(=O)c3ccco3)oc3ccc(Cl)cc3c2=O)cc1`, the inhibition was -18.1%.

Regarding `NC(=O)c1ccc(Nc2ccc3nonc3c2[N+](=O)[O-])cc1`, the inhibition was 19.2%.

In the case of `Cc1nn(-c2ccccc2)c2sc(C(=O)N(Cc3ccco3)C(C)C(=O)NC(C)(C)C)cc12` (stereo not given), the inhibition is 50.9% (active).

Take `COc1ccc(C(=O)NC2CCCc3c2cnn3-c2cccc(C)c2C)c(OC)n1` (stereo not given): the inhibition was 97.7% (active).

Take `O=C(Nc1ccc2c(c1)OCCO2)C1CCCN(c2ncccn2)C1` (stereo not given): the inhibition was -64.3%.

Take `COC(=O)C[n+]1cccc2ccccc21`: the inhibition was 6.08%.

Consider `Cc1ccc(OCc2nnc(NC(=O)OCC(C)C)s2)cc1`, for which the inhibition is -16.4%.

Regarding `CCCOc1ccc(C2NC(=O)NC(c3ccccc3)=C2C(C)=O)cc1OCC` (stereo not given), the inhibition is 14.8%.

Regarding `O=C1Nc2ccc([N+](=O)[O-])cc2C1=Nc1cccc(CO)c1`, the inhibition is 30.4%.

With `Cc1cc2cc3c(cc2nc1SCC(=O)Nc1c(C)cccc1C)CCC3`, the inhibition is 56.1% (active).

Regarding `O=C(Nc1ccc2sc3ccccc3c(=O)c2c1)c1ccccc1Cl`, the inhibition is -48%.

In the case of `CCOCCCNC(=O)C1(O)c2cc(Br)ccc2NC(=O)N1c1ccc(C)c(C)c1` (stereo not given), the inhibition was 18.7%.

Take `Cc1ccc(-c2nnc(-c3ccc(NC(=O)c4cccs4)cc3)o2)cc1`: the inhibition was 93.9% (active).

Consider `O=C(Nc1ccncc1)Nc1ccc(F)cc1`, for which the inhibition is 14%.

As to `COc1ccc(-c2nc3cnccn3c2NC2CCCCC2)cc1-c1cccc(Cl)c1`, the inhibition was 34.9%.

As to `Cn1c(=O)n(C)c2cc(/C=N/NC(=O)c3cccc(Br)c3)ccc21`, the inhibition was 19.4%.

Consider `N#Cc1cccc(CSc2nnc(CCCO)n2-c2ccccc2)c1`, for which the inhibition is 7%.

Consider `Cc1ccc(-c2ccc(/C=C(\C#N)C(N)=S)o2)c([N+](=O)[O-])c1`, for which the inhibition was -46.3%.

With `C/C(=N\NC(=O)c1ccc(CSc2nc(C)cc(C)n2)cc1)C1CCCCC1`, the inhibition is 11.2%.

For the compound `COc1ccc(CCn2c(=N)c(C(=O)NCC3CCCO3)cc3c(=O)n4cccc(C)c4nc32)cc1OC` (stereo not given), the inhibition is 64.4% (active).

As for `CC(C)(C)OC(=O)C1=C(CO)CS[C@@H]2[C@H](NC(=O)Cc3ccccc3)C(=O)N12`, the inhibition was 1.66%.

Take `CCOC(=O)NC(=O)C(=CNc1cccc(OC)c1)C(=O)NC(=O)OCC`: the inhibition is 9.28%.

Regarding `CC1CN(C(=S)Nc2ccccc2F)CC(C)O1` (stereo not given), the inhibition was 28.4%.

For `Cc1cc(C)nc(S/C=C/C(=O)c2ccccc2)n1`, the inhibition was 65.8% (active).

`O=C(/C(=C/c1cccc(Cl)c1)c1nc2ccccc2[nH]1)c1ccccc1`: the inhibition is 100% (active).

For `C=CCNC(=O)/C=C/c1ccc(C(C)C)cc1`, the inhibition is -111%.

Turning to `Cc1c(-c2ccccc2)cn2c1-c1ccc(C)n1CC2`, the inhibition was -3.59%.

`C=CCOC(=O)C1=C[C@H](c2ccc(Br)cc2)C[C@H](OCCCCO)O1`: the inhibition was 25.6%.

With `COCCSc1nnc(NC(=O)CCS(=O)(=O)Cc2ccccc2)s1`, the inhibition was 25.9%.

With `CC1(C)Cc2c(sc3nc(SCC(=O)NCc4ccccc4)n(-c4ccccc4)c(=O)c23)CS1`, the inhibition was -3.67%.

Regarding `CCOc1ccc(C(=O)CCC(=O)Nc2ccncc2)cc1`, the inhibition was 13.9%.

With `CCc1ccc(C(CNc2nc(C(F)(F)F)nc3ccccc23)N(C)C)cc1` (stereo not given), the inhibition was 20.9%.

For `O=C(COC(=O)C1CC2C=CC1C2)Nc1ccccc1` (stereo not given), the inhibition is -11.4%.

In the case of `NNC(=O)c1ccc(COCC(F)(F)C(F)F)cc1`, the inhibition was 6.42%.

As to `O=C1c2ccccc2C2=Nc3ccccc3SC(c3ccccc3F)C12` (stereo not given), the inhibition is 65.3% (active).

As for `O=C(O)c1cccc(NC(=O)c2cc(-c3cccc(Cl)c3)nc3ccccc23)c1`, the inhibition is 0.449%.

In the case of `N#Cc1ccc(C(=O)Nc2cccc3cccnc23)c(F)c1`, the inhibition was 56.2% (active).

Turning to `CC1CCN(C(=O)/C(=C\c2ccccc2F)NC(=O)c2ccccc2)CC1`, the inhibition is 8.33%.

Consider `COc1ccccc1C(=O)COC(=O)CSCC(=O)Nc1cc(C)on1`, for which the inhibition is 9.62%.

The values above are taken from PubChem BioAssay AID485346 (Sanford-Burnham Center for Chemical Genomics, 2010).
